The record followed here is PubChem BioAssay AID1851 (National Center for Advancing Translational Sciences (NCATS), 2009).

SMILES strings stand for the structures. Hit rate of the full screen: of about 16,000 compounds, about 5,100 (32%) were called active. About 25% were inconclusive and are not listed. Calls follow the shape of the dose curve; as a rule, active = well fitted curve in the direction sought with a large enough effect; inconclusive = small, poorly fitted or top-dose-only effect, or effect the other way; inactive = no such curve, though single readings can be large or run the other way. This is one part of the list.
% is scaled to controls: 0 for no effect and ±100 for the full control effect.

The target of this experiment is Cytochrome P450 3A4 (Homo sapiens) (UniProt P08684). The experiment in a line: Cytochrome panel assay with activity outcomes. The settings on record: recombinant CYP, pro-luciferin dealkylation, luminescence, p450-cyp3a4; series mostly up to 57.1 µM; activity, negative = inhibition: at the top concentration.
Sequence of Cytochrome P450 3A4 (Homo sapiens) (P08684 whole entry, looked up): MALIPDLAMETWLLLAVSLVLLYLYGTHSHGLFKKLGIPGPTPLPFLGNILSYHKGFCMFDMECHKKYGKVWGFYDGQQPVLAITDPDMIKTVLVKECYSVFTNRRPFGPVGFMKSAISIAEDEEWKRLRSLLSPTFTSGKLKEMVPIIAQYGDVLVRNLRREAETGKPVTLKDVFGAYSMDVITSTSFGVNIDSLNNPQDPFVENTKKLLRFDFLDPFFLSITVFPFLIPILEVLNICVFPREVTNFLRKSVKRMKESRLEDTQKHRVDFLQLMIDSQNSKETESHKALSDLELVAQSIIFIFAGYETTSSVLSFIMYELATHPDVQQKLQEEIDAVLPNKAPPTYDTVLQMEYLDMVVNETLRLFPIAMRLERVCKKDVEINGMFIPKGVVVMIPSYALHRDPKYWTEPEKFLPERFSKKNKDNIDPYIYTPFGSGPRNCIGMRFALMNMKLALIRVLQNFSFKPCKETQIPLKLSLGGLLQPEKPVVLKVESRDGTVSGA
As for `Clc1ccc(CSC2=NCCN2)cc1Cl`, the “activity, negative = inhibition” value was -8.56% [at 11.4 µM] (inactive).
In general, AC50 refers to the midpoint of the concentration-response curve, whichever way the signal moves. On to `Cc1cccc(NC(=O)C23CCC(C)(C2Br)C3(C)C)c1` (stereo unspecified), for which the AC50 was 12.6 µM (active).
Take `Cc1cc(/C=N/n2cnnc2)c(C)n1-c1ccc(OCc2ccccc2F)cc1`: the half-maximal activity concentration (AC50) was 0.224 µM (active).
On the same count and under the same terms, as for `Cc1ccc2nc(NC(=O)CSCC(=O)OCC(=O)c3ccc(Br)cc3)sc2c1`, the figure is 10 µM (active).
Take `COc1ccc(O[C@H]2C=C[C@@H](c3ccccc3)O[C@H]2COC(=O)N2CCCCC2)cc1`: the activity, negative = inhibition is -82.7% [at 11.4 µM] (inactive).
Take `CO[C@H]1COC(=O)C/C=C\[C@@H](C)[C@H](OC)COC(=O)[C@H]2CCCN2C(=O)C/C=C\[C@@H]1C`: the activity, negative = inhibition is -29.5% [at 11.4 µM] (inactive).
Regarding `COc1ccc(/C(C#N)=C/c2c(-c3ccc(Cl)cc3)nc3c(C)cccn23)cc1`, the AC50 was 2.82 µM (active).
`O=C(c1csnn1)N1CCC2(CCCN(c3ccc(-c4ccccc4)cc3)C2)CC1`: the concentration at half-maximal activity (AC50) was 7.94 µM (active).
Same read-out and setting: in the case of `COc1cccc([C@@H]2Oc3ccc(OC)cc3/C(=N/O[C@@H](C)CN3CCCCc4nc(C)c(C)cc43)[C@@H]2O)c1` it was 3.98 µM (active).
Regarding `COc1cc(C(=O)NC(=S)Nc2cccc(-c3cc4ccccc4oc3=O)c2)cc(OC)c1OC`, the AC50 was 6.31 µM (active).
Regarding `Cc1cc(C)c(S(=O)(=O)n2ccc(-c3ccc(OCCN(C)c4ccccn4)cc3)n2)c(C)c1`, the AC50 is 2.24 µM (active).
As to `Nc1ncnc2nc(N3CCN(CCO)CC3)[nH]c12`, the activity, negative = inhibition was -3.68% [at 11.4 µM] (inactive).
As to `CC(c1ccccc1C(O)c1ccccc1)N(C)C` (stereo unspecified), the “activity, negative = inhibition” value was 16.7% (inactive).
Same read-out and setting: as for `Clc1ccccc1-c1nc(NC2CCNCC2)c2ccccc2n1`, the figure is -3.64% (inactive); as for `O=C(O)[C@H]1C[C@H](C(=O)O)N1`, -4.9% (inactive); as for `O=C(Nc1ccc(Cl)cc1)OCc1cc(-c2ccccc2)on1`, -7.05% (inactive).
Turning to `O=C(Nc1ccnc(-c2cccnc2)n1)c1ccccc1Cl`, the activity, negative = inhibition was 3.82% [at 2.29 µM] (inactive).
Regarding `N#CCCn1c(=O)cnc2cnc(N3CCNCC3)nc21`, the “activity, negative = inhibition” value is -21% (inactive).
Turning to `CC(=O)NC(Cc1ccc(F)cc1)C(=O)O` (stereo unspecified), the “activity, negative = inhibition” value is 6.9% (inactive).
Same read-out and setting: as for `Cc1ccc(OC(=O)c2cccc(C(=O)Oc3ccc(C)cn3)n2)nc1`, the figure is -2.88% (inactive); as for `CCCCc1ccc2nc(NC(=O)OC)[nH]c2c1`, 7.68% [at 25.6 µM] (inactive).
As to `CCCNC1CCS(=O)(=O)C1` (stereo unspecified), the “activity, negative = inhibition” value is -7.29% (inactive).
As to `Cc1ccccc1Cn1cc(NC(=O)CSc2nc3c(c(C(F)(F)F)n2)CCc2ccccc2-3)cn1`, the concentration at half-maximal activity (AC50) is 5.01 µM (active).
With `CSc1nc(C)c2c(n1)N(c1ccc(C(C)C)cc1)CC2`, the “activity, negative = inhibition” value is -16.2% (inactive).
In the case of `O=C(Nc1ccc2ccccc2c1)[C@H]1C[C@@H]1[C@H](NP(=O)(c1ccccc1)c1ccccc1)c1ccccc1`, the AC50 was 2.51 µM (active).
For `O=C(O)CSc1sc(=S)sc1SCC(=O)O`, the half-maximal activity concentration (AC50) was 11.2 µM (active).
Take `C/C(CCN1CCCCc2nc(C)c(C)cc21)=N\OC[C@@H](O)COCc1ccco1`: the AC50 is 3.98 µM (active).
With `O=C(N/N=C/c1cccc(OC2CSC2)c1)c1ccccc1O`, the activity, negative = inhibition is -1.49% [at 2.29 µM] (inactive).
The same measure, in the same setting: in the case of `Cc1cc2c(c(=O)o1)[C@@H](O)[C@H]1O[C@@H]1C2=O` it was -17.6% [at 11.4 µM] (inactive).
Same read-out and setting: as for `CC1CCCN(CCCNC(=O)C2CC(=O)N(c3ccc(F)c(Cl)c3)C2)C1` (stereo unspecified), the figure is -29% (inactive); as for `CCOC(=O)CNC(=O)c1cccnc1`, 4.45% [at 11.4 µM] (inactive).
On to `Cc1ccc(-c2cc(C(=O)NN=C3CCCC3)c3ccccc3n2)cc1`, for which the half-maximal activity concentration (AC50) is 7.94 µM (active).
Same read-out and setting: as for `O=C(c1ccccc1)c1c[nH]c(C(=O)NCc2cccnc2)c1`, the figure is 4.47 µM (active).
In the case of `CC(=O)N1CCC2(CC1)CN(c1ccccn1)C2`, the “activity, negative = inhibition” value was -8.58% (inactive).
As for `Cc1ccc(S(=O)(=O)Oc2ccc(C3C4=C(CCCC4=O)OC4=C3C(=O)CCC4)cc2)cc1`, the AC50 is 6.31 µM (active).
Turning to `CN1CC(c2ccccn2)C2(SC(=S)N(Cc3ccccc3)C2=O)C12C(=O)Nc1ccccc12` (stereo unspecified), the AC50 was 4.47 µM (active).
Regarding `Cc1cc(C)cc(Oc2coc3cc(OC(=O)c4cccs4)ccc3c2=O)c1`, the “activity, negative = inhibition” value is -2.26% (inactive).
For the compound `Cc1ccc(OCCCn2c(=O)sc3ccccc32)cc1`, the half-maximal activity concentration (AC50) is 17.8 µM (active).
The same measure, in the same setting: as for `O=S(=O)(c1ccccc1)N1CCC[C@@]2(CCN(Cc3nccs3)C2)C1`, the figure is 3.16 µM (active).
In the case of `O=c1oc2c(Cl)cc(Cl)cc2cc1-c1nnc(Nc2ccccc2F)s1`, the “activity, negative = inhibition” value was -9.44% (inactive).
Take `CCc1ccc(N2C(=O)c3ccc4c5c(ccc(c35)C2=O)CC4)cc1`: the “activity, negative = inhibition” value was 8.28% (inactive).
As to `O=C(O)Cc1c(O)ccc2ccccc12`, the activity, negative = inhibition was -10.5% [at 11.4 µM] (inactive).
On to `O=C(O)c1ccc(CSc2nc3ccccc3o2)cc1`, for which the “activity, negative = inhibition” value was 23.1% (inactive).
`CCN1CCN(C(=O)CCc2nc3ccccc3c(=O)[nH]2)CC1`: the “activity, negative = inhibition” value is -10.4% (inactive).
`O=C(/C=C/c1cccnc1)c1ccc(NC(=O)c2cccc(Br)c2)cc1`: the AC50 was 2.24 µM (active).
Consider `CCCCN1C(=O)C(NC(=O)CC(C)C)(C(F)(F)F)C2=C1CC(C)(C)CC2=O` (stereo unspecified), for which the activity, negative = inhibition was -16% [at 2.29 µM] (inactive).
On the same count and under the same terms, as for `CC(C)CC(=O)N[C@H](C(=O)N[C@H](C(=O)N[C@@H](CC(C)C)[C@H](O)CC(=O)N[C@@H](C)C(=O)N[C@@H](CC(C)C)[C@H](O)CC(=O)O)C(C)C)C(C)C`, the figure is -8.61% [at 25.6 µM] (inactive); as for `C[C@@H](C[C@H](N)C(=O)O)C(=O)O`, -6.03% [at 11.4 µM] (inactive); as for `Cc1ccc(S(=O)(=O)Nc2ccccc2C=O)cc1`, -24.7% [at 11.4 µM] (inactive).
Same read-out and setting: as for `CC(C)(N=NC(C)(C)C(=N)N)C(=N)N`, the figure is -6.94% [at 11.4 µM] (inactive).
Consider `Cn1cc(/C=C2/SC(=O)N(CC(=O)Nc3ccc4c(c3)OCO4)C2=O)c2ccccc21`, for which the half-maximal activity concentration (AC50) was 0.2 µM (active).
Regarding `CCNc1ncc2nc(-c3cccs3)c(=O)n(Cc3cccs3)c2n1`, the half-maximal activity concentration (AC50) is 6.31 µM (active).
As to `CN(C)S(=O)(=O)Nc1ccccn1`, the activity, negative = inhibition is -8.58% [at 11.4 µM] (inactive).
On to `Cc1ccc(C(CC(N)=O)c2ccco2)cc1` (stereo unspecified), for which the “activity, negative = inhibition” value was -1.79% (inactive).
On the same count and under the same terms, as for `CS(=O)(=O)N1CCC2(CCCN(c3ccncc3)C2)CC1`, the figure is -49.8% (inactive).
For `CN(Cc1ccccc1)c1nc(-c2ccc([N+](=O)[O-])cc2)nc2ccccc12`, the concentration at half-maximal activity (AC50) is 1.12 µM (active).
On to `COc1ccccc1NC(=O)C1=C(C)Nc2nc(-c3ccc(N(C)C)cc3)nn2C1c1ccncc1` (stereo unspecified), for which the AC50 is 1.26 µM (active).
As to `CCOC(=O)C1=C(C)NC(C)=C(C(=O)OCC)C1c1sccc1C`, the AC50 was 11.2 µM (active).
Take `COc1ccc2c(c1)CCc1c(C(=O)N3CCCCCC3)noc1-2`: the AC50 is 14.1 µM (active).
In the case of `CC1=NN(c2ccc(F)cc2)C(=O)C1C(c1cccc(O)c1)c1c(C)[nH]n(-c2ccc(F)cc2)c1=O` (stereo unspecified), the activity, negative = inhibition was 2.16% [at 2.29 µM] (inactive).
Take `CCOc1ccc(/C=C/C2=Cc3c(sc(NC(=O)CSc4n[nH]c(N)n4)c3C#N)C(C)(C)C2)cc1`: the AC50 is 15.8 µM (active).
Turning to `COc1ccc(C(=O)N2CCC3(CCN(Cc4ccc(C#N)cc4)CC3)CC2)cc1`, the “activity, negative = inhibition” value is -21% (inactive).
Still for that read-out and setting: in the case of `Cc1cc2ccccc2c(=O)n1CC(=O)NCC(=O)N1CCCC1` it was -2.71% (inactive); in that of `CCCCNN`, -7.03% [at 11.4 µM] (inactive); in that of `O=C(CSCc1ccccc1)Nc1ccc(S(=O)(=O)N2CCOCC2)cc1`, -15.3% [at 11.4 µM] (inactive).
As for `Cc1ccc(NC(=O)C2(NC(=O)c3cccc(N4C(=O)CSC4c4ccccc4)c3)CCCCC2)cc1` (stereo unspecified), the half-maximal activity concentration (AC50) was 2.82 µM (active).
For `CS(=O)(=O)c1nc2ccccc2n1Cc1ccccc1`, the “activity, negative = inhibition” value was 8.52% (inactive).
Consider `Cc1cccc(CNc2ccnc(-c3ccoc3)n2)c1`, for which the concentration at half-maximal activity (AC50) is 1 µM (active).
On the same count and under the same terms, in the case of `O=C1C(Cc2ccccc2)SC(=Nc2ccccc2)N1c1ccccc1` (stereo unspecified) it was 3.98 µM (active); in that of `O=C(NC1CCCC1)c1cccnc1N1CCCCCC1`, 14.1 µM (active).
On the same count and under the same terms, in the case of `COC(=O)[C@@]1(Cc2ccc(F)cc2)[C@H]2c3cc(C(=O)N(C)C)n(Cc4ccc(C(F)(F)F)nc4)c3C[C@H]2CN1C(=O)c1ccccc1` it was 1.26 µM (active).
Consider `CC(=O)C1C(c2ccccc2OC(F)F)NC(=O)NC1(O)C(F)(F)F` (stereo unspecified), for which the “activity, negative = inhibition” value was -21.6% (inactive).
Turning to `CN(C)c1ncc2nc(CCc3ccccc3)c(=O)n(Cc3cccs3)c2n1`, the concentration at half-maximal activity (AC50) is 10 µM (active).
As for `CCC(=O)[C@@]1(C)[C@H](C)C[C@@H]2[C@@H]3CCC4=CC(=O)C=C[C@@]4(C)[C@H]3[C@H](O)C[C@]21C`, the AC50 result is “inactive”.
With `COCCn1c(Cc2ccccc2)nnc1SCc1nc2ccccc2c(=O)[nH]1`, the AC50 is 3.16 µM (active).
On the same count and under the same terms, as for `CCN(CC(=O)Nc1ccc([N+](=O)[O-])cc1OC)c1ccccc1`, the figure is 12.6 µM (active).
The same measure, in the same setting: as for `CCC/C=C(\CCC)C(NS(=O)(=O)c1ccc(C(F)(F)F)cc1)c1ccccc1` (stereo unspecified), the figure is 10 µM (active).
With `Cc1nc(SCC(=O)c2ccc(F)cc2)c([N+](=O)[O-])[nH]1`, the activity, negative = inhibition is 5.95% [at 2.29 µM] (inactive).
On to `CC[N+](CC)(CC)CCOc1cccc(OCC[N+](CC)(CC)CC)c1OCC[N+](CC)(CC)CC`, for which the “activity, negative = inhibition” value was 5.02% (inactive).
As to `CCN(C(=O)COc1cc(=O)n(C)c2ccccc12)c1cccc(Cl)c1`, the AC50 is 3.55 µM (active).
For the compound `O=C(O)/C(=C/c1c(C(=O)O)[nH]c2cc(Cl)cc(Cl)c12)c1ccccc1`, the “activity, negative = inhibition” value is -1.29% (inactive).
Regarding `O=C(CCN1C(=O)C2C3C=CC(C3)C2C1=O)Nc1c(F)cccc1F` (stereo unspecified), the AC50 was 3.98 µM (active).
Take `CCc1c(C)c2c(C)[nH]nc2oc1=O`: the “activity, negative = inhibition” value was -8.51% (inactive).
As to `[O-][N+]1(CC[N+]2([O-])CCCCC2)CCCCC1`, the activity, negative = inhibition is -11.4% [at 11.4 µM] (inactive).
For `COc1cccc(Cn2c(=O)c(-c3cccs3)nc3cnc(N4CCN(C)CC4)nc32)c1`, the AC50 is 12.6 µM (active).
As to `CC(C)(C=O)Cc1cc(C(C)(C)C)c(O)c(C(C)(C)C)c1`, the AC50 is 12.6 µM (active).
